# From PubChem
# Sm TGR block – blocks Schistosoma mansoni thioredoxin glutathione reductase. purified TGR, DTNB reduction, TNB absorbance 405 nm. Potency, µM (series often up to 114 µM), actives largely listed as inhibitors. actives 3% (n = 360,000). Q962Y6; note: nearly all actives have a fitted effect of over 60% in size
#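 TGR 20 nM + NADPH 100 uM (dispensed conc.), cpd preinc 15 min RT; start with NADPH (500 uM addition) then DTNB (15 mM addition). Kinetic TNB absorbance, 405 nm filter. Four-parameter Hill fit across titration.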
# Pf growth 96h – P. falciparum growth inhibition at 96 hours; P. falciparum luciferase reporter growth, 96 h; actives 6.9% (n = 320,000); AID 504834; Potency, µM (doses to about 28.7 µM), actives largely listed as inhibitors
#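 P. falciparum expressing integrated firefly luciferase grown in erythrocytes (2% hematocrit, 0.05% parasitemia final) with compounds for 96 hours at 37 C, 5% CO2. Growth inhibition read as loss of luminescence after adding luciferase detection reagent.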
# AmpC detergent – AmpC beta-lactamase inhibition with detergent present; AmpC hydrolysis of nitrocefin, absorbance 480 nm, 0.01% Triton; P00811; AID 485294; actives 0.041% (n = 370,000); Potency, µM (highest dose often 114 µM), most hits filed as inhibitors; note: nearly all actives have a fitted effect of over 25% in size
# Target sequence (P00811 whole entry, looked up): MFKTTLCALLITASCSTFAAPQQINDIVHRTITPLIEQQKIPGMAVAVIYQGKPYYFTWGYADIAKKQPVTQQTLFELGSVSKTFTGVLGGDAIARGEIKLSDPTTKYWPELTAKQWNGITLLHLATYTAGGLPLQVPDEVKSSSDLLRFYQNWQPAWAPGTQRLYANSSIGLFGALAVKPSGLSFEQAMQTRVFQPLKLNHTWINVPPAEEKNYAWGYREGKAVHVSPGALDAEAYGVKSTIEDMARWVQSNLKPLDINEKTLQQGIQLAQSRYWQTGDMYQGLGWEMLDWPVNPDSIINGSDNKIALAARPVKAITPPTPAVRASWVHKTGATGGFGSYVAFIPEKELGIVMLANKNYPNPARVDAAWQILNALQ
#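 20 mM phosphate pH 7.0 + 0.01% (detergent screen) or 0.0001% Triton X-100; 5.3 nM AmpC reagent; cpd preinc 15 min RT; nitrocefin (800 uM stock) to start; A480 q20 s × 4 min; Activity was normalised to no-enzyme and no-compound control wells.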
# AmpC no deterg – inhibitors of E. coli AmpC beta-lactamase without detergent | P00811 | AmpC nitrocefin hydrolysis, absorbance 480 nm, 0.0001% Triton | Potency, µM (top dose mostly 57.1 µM), hits mostly inhibitors | actives 0.52% (n = 330,000) | AID 485341; note: nearly all actives have a fitted effect of over 20% in size
#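 20 mM phosphate pH 7.0 + 0.01% (detergent screen) or 0.0001% Triton X-100; 5.3 nM AmpC reagent; cpd preinc 15 min RT; nitrocefin (800 uM stock) to start; A480 q20 s × 4 min; Activity was normalised to no-enzyme and no-compound control wells.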
# Pf growth 48h – inhibits P. falciparum growth in the first generation, 48 h. P. falciparum luciferase growth in erythrocytes, 48 h. Potency, µM (doses to about 28.7 µM), most hits filed as inhibitors. actives 5.9% (n = 310,000). AID 504832
#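 In quantitative HTS format, infected erythrocytes bearing luciferase-reporter parasites were treated for a single generation at 37 C. Luminescence after adding detection reagent served as the growth measure.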
# SARS PLP yeast – inhibitors of SARS-CoV papain-like protease in yeast. S. cerevisiae expressing SARS-CoV PLpro, growth rescue. Potency, µM (doses to about 32.9 µM), hits mostly activators. actives 0.19% (n = 330,000); calls by dose curve; note: nearly all actives have a fitted effect of over 55% in size
# A number is an active result; – = inactive; ? = inconclusive; · = no result given; [ ] = remark or other dose. Only some compounds are listed: those with a hit (about 12% of all), similar ones and a draw of the others. Unless noted, calls come from the whole dose curve; as a rule, active = well fitted curve in the direction sought with a large enough effect; inconclusive = small, poorly fitted or top-dose-only effect, or another doubt; inactive = no such curve, though single readings can be large; an effect the other way counts as inactive or inconclusive.
SMILES,Sm TGR block,Pf growth 96h,AmpC detergent,AmpC no deterg,Pf growth 48h,SARS PLP yeast
CCCN(CCC)C(=O)Cn1c(SCc2cccc(F)c2)nc2cccnc21,–,·,–,·,·,·
CCN1CCN(c2c(S(=O)(=O)c3ccccc3)cnc3ccc(Cl)cc23)CC1,–,·,–,·,·,·
c1ccc2c(c1)Cc1cc(CN3CCOCC3)ccc1-2,–,·,–,–,–,–
COc1ccc(Oc2ccc(N/C=C3/CCCC3=O)cc2)cc1,–,–,–,–,?,–
Cc1cc[n+](CC[n+]2ccc(C)cc2)cc1,–,–,–,–,–,–
Cc1ccc(C(=O)N2CCOCC2)cc1S(=O)(=O)N1CCOCC1,–,?,–,–,–,–
CCOc1cc2[nH]c(=S)n(CCCN3CCOCC3)c(=O)c2cc1OCC,–,?,–,–,?,–
O=C(CCN1C(=O)c2ccccc2S1(=O)=O)Nc1ccc(F)c(F)c1F,–,–,–,–,?,–
O=C(COC(=O)c1ccccc1C(=O)c1ccc(Cl)cc1)NCC1CCCO1 (centres undefined),–,–,–,–,–,–
CCCNC(=O)c1ccccc1N1CCN(CCCCN2C(=O)C3CCCCN3C2=O)CC1 (centres undefined),–,10µM,–,–,–,–
CCCn1c(=N)c(C(=O)NC2CCCC2)cc2c(=O)n3cccc(C)c3nc21,–,?,–,–,1.9µM,–
Cc1ccccc1-n1c(SCC(=O)c2c(N)n(C3CC3)c(=O)[nH]c2=O)nnc1N1CCOCC1,–,13.1µM,?,–,?,–
C#CCOc1ccccc1/C=N/NC(=O)c1ccccc1OCc1ccccc1,–,10.4µM,–,20µM,?,–
OCCC1CN(Cc2cccn2-c2nccs2)CCN1Cc1ccc(F)c(F)c1 (centres undefined),?,13.1µM,–,–,?,–
O=C(COc1cc(O)c2c(=O)cc(-c3ccccc3)oc2c1)c1ccccc1,–,–,–,–,–,–
COc1ccc(CN2C(=O)C(Cc3ccccc3)Nc3ncnc(N4CCOCC4)c32)cc1 (centres undefined),?,?,?,–,?,–
COCc1cccc(C2=CC(=O)C[C@H](c3ccc(F)cc3)C2)c1,–,?,–,–,2.33µM,–
CC(=O)c1ccc(-c2ccc(C(=O)N3CCN(c4ccc(F)cc4)CC3)o2)cc1,–,12µM,–,–,–,–
Cc1cc(C)c2nc(N(CCCN(C)C)C(=O)C3=COCCO3)sc2c1,–,?,–,–,11.7µM,–
Cc1ccc(NC(=O)CCc2ccccc2)cc1S(=O)(=O)N1CCOCC1,·,·,·,–,·,–
COC(=O)Cn1c(=N)n(CCN2CCCCC2)c2ccccc21,–,–,–,–,–,–
CCC1Oc2ccc(C)cc2N(CC(=O)N2CCN(c3ccccc3OC)CC2)C1=O (centres undefined),–,·,–,·,·,·
COC(=O)c1ccc2nc(C(F)(F)F)[nH]c2c1,–,–,–,–,–,–
Cn1c(N)c(S(=O)(=O)N2CCN(c3ccccc3Cl)CC2)c(=O)n(C)c1=O,–,?,–,–,–,–
O=C(NCc1ccco1)/C(=C\c1ccc(F)cc1)NC(=O)c1ccco1,32µM,–,–,–,–,–
SMILES,Sm TGR block,Pf growth 96h,AmpC detergent,AmpC no deterg,Pf growth 48h,SARS PLP yeast
CN(C)S(=O)(=O)c1ccc(S(=O)(=O)N(CC(=O)Nc2ccccc2)CC2CCCO2)cc1 (centres undefined),–,12µM,–,–,–,–
O=C(CCCC(=O)c1ccccc1)Nc1ccc(O)cc1,–,10µM,–,–,–,–
CCC(C)(C)n1nnnc1C(c1ccc2ncccc2c1)N1CCN(c2nc3ccccc3s2)CC1 (centres undefined),–,–,–,–,5.22µM,–
CSc1ccc(Nc2nn(-c3ccc(OC(F)(F)F)cc3)nc2C(C)=O)cc1,–,·,–,·,·,·
COCCCNC(=O)c1ccc(-n2c(-c3ccccc3)cc3c2CCC(C)C3)cc1 (centres undefined),–,·,–,·,·,·
C[C@@H]1C[C@H]2OC(=O)C3(CO3)[C@H]2[C@H](O)[C@]2(C)C(=O)C3OC3[C@@H]12 (some centres undefined),–,?,–,–,12µM,–
CN(C)CCCOC(=O)c1cc2ccccc2o1,?,?,–,–,2.6µM,–
Cc1cc(NC2CCCCC2)nc(NCc2ccccc2)n1,–,1.5µM,–,–,1.9µM,?
CCOC(=O)c1[nH]c(=O)[nH]c1COC(=O)c1cc2ccccc2o1,4.5µM,–,–,–,–,–
CCC(C(=O)NCCCN1CCN(CCCNC(=O)C(CC)c2ccccc2)CC1)c1ccccc1 (centres undefined),–,–,?,–,?,–
COc1ccc(C(=O)NC2CCN(S(=O)(=O)c3ccc(F)cc3)CC2)cc1,–,?,–,–,–,–
O=C(OCc1ccc([N+](=O)[O-])cc1)c1cc(S(=O)(=O)N2CCCCC2)ccc1N1CCOCC1,?,10µM,?,–,?,–
CC1(C)N=C(N)N=C(N)N1c1cccc(CN)c1,–,0.928µM,–,–,0.828µM,–
O=C(NCc1ccc(F)cc1)C1CCN(C(=O)c2ccc(-n3ccc4ccccc43)s2)CC1,–,·,–,·,·,·
CCN(CC)S(=O)(=O)c1ccc(/C=C/C(=O)Nc2ccc(Br)cc2F)cc1,–,5.2µM,–,–,12µM,–
O=c1[nH]c2cc3c(cc2cc1C(c1nnnn1CC1CCCO1)N1CCCCCC1)OCO3 (centres undefined),?,·,–,–,–,–
N=c1n(CCN2CCCCC2)c2ccccc2n1CC(O)c1cccc(Br)c1 (centres undefined),–,0.74µM,–,–,0.59µM,–
CN1/C(=C\C(=O)c2cccs2)C(C)(C)c2ccccc21,–,–,–,–,9.28µM,–
CCc1ccc2oc(=O)cc(CN3CCOCC3)c2c1,–,·,–,–,–,–
O=C1C=C(c2ccc3cc[nH]c3c2)C[C@@H](c2ccc3c(c2)OCO3)C1,–,?,–,–,?,–
Cc1cc(C)c2nc(NNC(=O)c3ccc(S(=O)(=O)N4CCCC(C)C4)cc3)sc2c1 (centres undefined),–,2.3µM,?,?,?,?
COc1ccc(NC(C)=O)cc1S(=O)(=O)N1CCN(C(=O)c2ccccc2F)CC1,–,?,–,–,2.08µM,–
O=C(COc1ccccc1)Nc1nc(-c2ccc(S(=O)(=O)N3CCOCC3)cc2)cs1,–,·,–,–,?,–
COc1ccc2c(Sc3ccccc3)c(C(=O)N3CCC(C)CC3)[nH]c2c1,–,·,–,·,·,·
Cc1ccc(C)c(NC(=O)/C(C#N)=C/c2cn(CC(=O)NCc3ccco3)c3ccccc23)c1,–,15µM,?,–,–,–
SMILES,Sm TGR block,Pf growth 96h,AmpC detergent,AmpC no deterg,Pf growth 48h,SARS PLP yeast
O=C(CCl)N1N=C(c2ccco2)CC1c1cccs1 (centres undefined),3.16µM,?,–,–,11.7µM,–
CCOC(=O)c1c(NC(=O)c2nn(CC)cc2Br)c(C#N)cn1-c1ccccc1,–,–,–,–,9.3µM,–
CC(=O)c1cccc(S(=O)(=O)N2CCC(c3nc4ccccc4[nH]3)CC2)c1,–,–,–,–,–,–
CCCC1c2ccc(C)n2CCN1C(=O)Nc1ccccc1Cl (centres undefined),35µM,2.6µM,–,–,?,–
COC(=O)CCCC(=O)N1CCCC(CCC(=O)NCc2ccc(F)c(F)c2)C1 (centres undefined),–,–,–,–,8.3µM,–
CCOC(=O)N1CCc2c(sc(NCc3sccc3C)c2C(=O)Nc2ccccc2OCC)C1,–,·,–,·,·,·
